# Only some compounds are listed: those with a hit (about 7.5% of all), similar ones and a draw of the others.
# B2AR arrestin: qHTS assay of beta-arrestin-biased ligands of beta2-adrenergic receptor; AID 492947, 2010; 330,000 compounds, 0.02% hits; Potency, µM (doses to about 46.1 µM), hits mostly activators; beta-arrestin recruitment to beta2AR, cell-based reporter; note: nearly all actives have a fitted effect of over 65% in size
# TSHR antagonist: Antagonists of the Thyroid Stimulating Hormone Receptor: HTS campaign; TSHR-expressing cells, TSH-stimulated cAMP HTRF, 2 h; stronger effect = lower value; activity change, negative = inhibition, % at 11.5 µM; Thyrotropin receptor (Homo sapiens), P16473; 330,000 compounds, 0.2% hits;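 active = activity change below a set negative limit, meaning inhibition stronger than a set level, cut at about -70% in these data; inconclusive = activity change between two set negative limits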
# Target sequence (P16473 whole entry, looked up): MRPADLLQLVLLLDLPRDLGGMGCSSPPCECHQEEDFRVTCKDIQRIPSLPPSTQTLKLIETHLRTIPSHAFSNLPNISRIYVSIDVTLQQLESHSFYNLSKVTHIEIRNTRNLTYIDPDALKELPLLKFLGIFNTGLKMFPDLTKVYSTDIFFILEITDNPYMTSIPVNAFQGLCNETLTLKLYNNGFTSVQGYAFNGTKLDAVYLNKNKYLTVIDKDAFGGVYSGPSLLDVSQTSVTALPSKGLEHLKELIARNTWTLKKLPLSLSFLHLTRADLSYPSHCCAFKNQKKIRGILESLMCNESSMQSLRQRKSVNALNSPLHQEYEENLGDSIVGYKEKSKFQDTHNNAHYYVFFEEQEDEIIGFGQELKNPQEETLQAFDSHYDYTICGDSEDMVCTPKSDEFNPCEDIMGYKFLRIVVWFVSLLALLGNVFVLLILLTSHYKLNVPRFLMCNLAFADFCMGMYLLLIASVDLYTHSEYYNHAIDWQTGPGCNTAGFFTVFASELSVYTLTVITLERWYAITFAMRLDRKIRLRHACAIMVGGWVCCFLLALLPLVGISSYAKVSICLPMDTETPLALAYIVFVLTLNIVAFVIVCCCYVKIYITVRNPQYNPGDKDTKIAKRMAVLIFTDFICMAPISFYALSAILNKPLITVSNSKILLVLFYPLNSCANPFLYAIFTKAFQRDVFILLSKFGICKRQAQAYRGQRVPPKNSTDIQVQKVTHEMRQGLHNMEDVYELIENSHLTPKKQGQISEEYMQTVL
#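 Read-out is FRET at 665 nm (cryptate excitation 337 nm) from a cryptate-tagged anti-cAMP antibody, competed by cell cAMP against cAMP-d2. Compounds are tested on freshly harvested TSHR cells challenged with 4nM TSH (EC80) for 2 hours at 37 deg C.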
# Gal4-VP16 FLuc: VP16 counterscreen qHTS for inhibitors of ROR gamma transcriptional activity. 310,000 compounds, 3.5% hits. Drosophila S2 Gal4-VP16 UAS-luciferase, luminescence, 20 h. Potency, µM (titrated, usually from 53.6 µM), most hits filed as inhibitors;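 note: Gal4-VP16 expression switched on by copper sulfate through the metallothionein promoter; nearly all actives have a fitted effect of over 50% in size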
# ELG1 DNA repair: qHTS screen for small molecules that inhibit ELG1-dependent DNA repair in human embryonic kidney (HEK293T) cells expressing luciferase-tagged ELG1 | HEK293T ELG1-luciferase reporter, luminescence, 16 h; DNA damage induced by 5-fluorouridine | Potency, µM (titrated, usually from 46.1 µM), hits mostly inhibitors | 330,000 compounds, 2.3% hits; note: nearly all actives have a fitted effect of over 55% in size
#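 Reporter activity after DNA damage by 5-fluorouridine is monitored. Compound-treated cells incubate 16 hr at 37 °C, then ONE-Glo is added for 30 min before luminescence reading.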
# RORgamma inh: qHTS for inhibitors of ROR gamma transcriptional activity | Nuclear receptor ROR-gamma (Mus musculus), P51450 | Drosophila S2 Gal4-RORgamma UAS-luciferase reporter, 20 h | Potency, µM (series often up to 53.6 µM), usual class: inhibitors | 310,000 compounds, 5.4% hits | AID 2551, 2010; note: nearly all actives have a fitted effect of over 60% in size
#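 ROR gamma transcriptional activity was tracked as Gal4-UAS luciferase output in stably transfected Drosophila Schneider cells, with compound added 1 hr before 700 uM copper sulfate induction and a 20 hr ambient-temperature incubation.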
# Hits are given with their value; n = inactive; u = inconclusive; x = no result given; [ ] = remark or other dose. Unless noted, calls come from the whole dose curve; as a rule, active = well fitted curve in the direction sought with a large enough effect; inconclusive = small, poorly fitted or top-dose-only effect, or another doubt; inactive = no such curve, though single readings can be large; an effect the other way counts as inactive or inconclusive.
SMILES,B2AR arrestin,TSHR antagonist,Gal4-VP16 FLuc,ELG1 DNA repair,RORgamma inh
CCN(CC)CCNC(=O)c1ccc(Cl)c(S(=O)(=O)Nc2ccccc2OC)c1,n,n,n,n,n
Cc1ccoc1C(=O)N1CCCC(CCC(=O)N2CCN(c3ccccn3)CC2)C1 (centres undefined),n,n,n,20.6µM,n
COc1ccccc1/C=C1\SC(=S)N(Nc2nc(C)cc(C)n2)C1=O,n,n,n,n,11µM
O=C(OCn1ncc(Br)c(Br)c1=O)c1c(F)cccc1F,n,n,4.47µM,9.2µM,3.55µM
O=C(c1cc(-c2cccnc2)nc2ccccc12)N1CCCc2ccccc21,n,n,n,20.6µM,n
CN(Cc1cn(C)nc1-c1ccc(Oc2ccccc2)cc1)Cc1cnc2ccccn12,n,n,u,u,10µM
COc1ccc(Oc2ncc3nc(-c4cccs4)c(=O)n(Cc4cccs4)c3n2)cc1,x,x,n,x,n
Cc1ccc(NC(=O)Cc2nc(-c3c[nH]c(C(=O)N4CCCC4)c3)cs2)c(C)c1,n,n,x,16.4µM,x
CC(=O)c1cn(CC(=O)Nc2c(C)cccc2C)c2ccccc12,n,n,7.1µM,n,n
COc1ccc(OC)c(NC(=O)CSc2nnc(-c3ccco3)n2-c2ccccc2)c1,n,n,n,10.3µM,n
CC(NC(=S)Nc1ccccc1OC(F)F)C(C)(C)C (centres undefined),n,n,u,n,u
C[C@@H](C(=O)Nc1nc(-c2ccccn2)cs1)N1C(=O)C2CCCCC2C1=O (some centres undefined),n,n,u,n,12.6µM
CCCSc1nc(=S)n(Cc2ccccc2)c(C)c1C(C)=O,n,n,u,u,14.1µM
CC1CC(C)(C)CC2(C1)NC(=O)N(CC(=O)N(Cc1ccccc1)c1ccccc1)C2=O (centres undefined),n,n,x,n,x
Cc1cc(C)c2c(NC(=S)Nc3ccccc3)n[nH]c2n1,n,n,3.2µM,n,1.1µM
C[C@H](NC(=O)c1nc[nH]c1C(=O)NCc1ccccc1)C(=O)OCc1ccccc1,n,n,n,n,u
O=C(CCCOc1ccccc1)Nc1ccc(Cl)c(S(=O)(=O)N2CCOCC2)c1,n,n,x,13µM,x
Cc1ccc(NC(=O)CSc2ccccc2)cc1S(=O)(=O)N1CCOCC1,n,n,x,n,x
Oc1ccccc1N1CCN(c2ncnc3scc(-c4ccccc4)c23)CC1,n,n,n,18.3µM,n
COc1ccc(SCCN2CC[C@@H](C(C)(C)C)CCC2=O)cc1,n,n,x,u,x
CN(CC(=O)Nc1ccc(Cl)cc1)CC(=O)Nc1cccc(Br)c1,n,n,n,n,n
Cc1ccc(-c2c[n+](CC(=O)c3ccc(Br)cc3)c3n2CCCCC3)cc1,n,n,u,u,n
CCCC/C=C/C(NC(=O)OCc1ccccc1Cl)c1ccccc1 (centres undefined),x,x,n,x,n
O=C(c1cccc(F)c1)N1CCC2(CC1)CN(c1ccc(-c3ccccc3)cc1)C2,x,x,16µM,x,n
CC1=C(C(=O)N(C)C)C(c2ccc(N3CCOCC3)cc2)NC(=O)N1 (centres undefined),n,n,n,n,n
SMILES,B2AR arrestin,TSHR antagonist,Gal4-VP16 FLuc,ELG1 DNA repair,RORgamma inh
O=C(Cn1ncn2c(cc3ccccc32)c1=O)NCc1ccco1,n,n,n,n,5.6µM
Cc1cc(C(F)F)n2nc(C(=O)Nc3ccc(F)cc3F)nc2n1,n,n,n,n,n
COc1cc2c(cc1OC)C1=NC(=O)CN1C(SCc1ccccc1C)=N2,n,n,n,10.3µM,u
Cc1cccc(N2C(=O)c3cccc4c(N(C)CCO)ccc(c34)C2=O)c1,n,x,n,n,1.3µM
O=C(COC(=O)c1ccccc1Br)Nc1ccc(F)cc1,n,n,n,u,n
C[C@H](NC(=O)c1[nH]cnc1C(=O)Nc1ccc(CNC(=O)OC(C)(C)C)cc1)C(=O)OCc1ccccc1,n,n,u,n,u
CC(=O)Nc1ccc(C2=NN(Cc3nnc(-c4ccccc4)o3)C(=O)SC2)cc1,n,n,n,16µM,n
Cc1ccc(C(=O)N/C(=C\c2ccco2)C(=O)N2CCOCC2)cc1C,n,n,n,20.6µM,n
Cc1ccc(C)c(NC(=S)N2CCN(c3ccccn3)CC2)c1,n,n,u,n,13µM
CCN(CC)S(=O)(=O)c1ccc(C(=O)Nc2ccc3c(c2)OCCO3)cc1,n,n,n,u,n
CCN(CC)C(=O)c1[nH]cnc1C(=O)N[C@@H](CCCCNC(=O)OC(C)(C)C)C(=O)OC(C)(C)C,n,n,n,n,n
c1csc(Cc2nn3c(-c4ccncc4)nnc3s2)c1,n,n,n,10µM,n
c1ccc2c(c1)ncn2CCC1CCCCC1,n,n,n,n,7.9µM
CCN(CC)C(=S)SSC(=S)N(CC)CC,0.651µM,n,1µM,u,1.12µM
CC1Cc2cc(S(=O)(=O)NCCC(=O)N(C)Cc3ccccc3)ccc2N1C(=O)C1CC1 (centres undefined),n,n,n,u,n
Cc1ccc2c(Cl)cc(Cl)c(OCC(=O)NC(=O)NCc3ccco3)c2n1,n,n,n,u,10µM
COc1cc2c(cc1OC)C(=S)NC(C)(C)C2,n,n,u,n,20µM
COc1cc2sc(-c3ccc(S(C)(=O)=O)cc3)c(C(=O)NCCCCO)c2cc1OC,n,n,x,u,x
CCCCCCOC1(c2ccccc2)OC(=O)c2ccccc21 (centres undefined),n,n,n,n,n
Cc1nc(SCC(=O)NCc2ccco2)c2c(C)c(C)sc2n1,n,n,n,n,n
COc1ccc(NS(=O)(=O)c2ccc(OC)c(N(C)S(=O)(=O)c3ccc(Cl)cc3)c2)cc1,n,n,11µM,n,u
COc1cc(NC(=O)c2ccc(S(=O)(=O)N(C)c3ccccc3OC)cc2)cc(OC)c1,n,n,x,15µM,x
Cc1ccccc1NC(=S)NCc1ccc(F)cc1,n,n,6.31µM,n,7.08µM
COc1ccc(C(=O)CC(=O)Nc2ccc([N+](=O)[O-])cc2)cc1,n,n,n,u,u
N#C/C(=C\c1cn(CCOc2ccccc2F)c2ccccc12)C(=O)NCc1cccs1,n,n,n,n,n
COC(=O)c1c(N2C(=O)[C@H]3[C@@H](C2=O)[C@]2(C(=O)Nc4c(C)cccc42)N2CCC[C@@H]32)sc(C)c1C,n,n,n,16.4µM,n
COc1ncc2nc(-c3ccc(F)cc3)c(=O)n(CCC#N)c2n1,x,x,n,x,n
C/C(=N\NC(N)=S)C1C2C3CC4C5CC(C42)C1C53 (centres undefined),n,n,u,u,1.1µM
Cc1ccc(-c2ccc(/C=N/NC(=O)c3ccccc3O)o2)cc1,n,n,0.16µM,u,0.71µM
NC(=O)SCC(=O)Nc1ccc(Cl)cc1,n,n,n,n,u
